Assay results published in publication PMC7819943, “Rice protein-binding microarrays: a tool to detect cis-acting elements near promoter regions in rice”.
The full ranking holds about 68,000 sequences; the median of “fluorescence intensity (a.u.)” is about 9,100, and the highest 2% start at about 16,000. Many of the other results were omitted from the sample, so the highest values are more common in it than they were.

target: OsWRKY34 (Oryza sativa, UniProt Q0JBA9 1-250); assay: protein-binding microarray (RPBM); PBS, 2% BSA, 51.3 ng/ul salmon testes DNA, 50 uM zinc acetate, 200 nM TF, 25 C, 1 h; high values mean tight binding; details: protein: recombinant; tags: N-terminal polyhistidine and DsRed monomer fusion (pET32a); label: CyDye5-dUTP incorporated in the synthesized complementary strand; 3' TTTTT single-stranded linker to array surface; dsDNA, one strand shown
Sequence (Q0JBA9 entry or part of it): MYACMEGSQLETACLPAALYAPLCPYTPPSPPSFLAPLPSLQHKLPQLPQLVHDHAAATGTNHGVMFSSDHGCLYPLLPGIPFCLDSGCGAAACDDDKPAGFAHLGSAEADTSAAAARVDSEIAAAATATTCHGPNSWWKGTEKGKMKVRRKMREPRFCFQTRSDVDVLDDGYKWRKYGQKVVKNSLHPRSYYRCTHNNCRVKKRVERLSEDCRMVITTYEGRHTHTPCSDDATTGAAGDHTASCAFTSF
Procedure, shortened: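 Binding signal is defined as the fluorescence intensity of each feature in arbitrary units, read on an Axon 4000B scanner. Transcription factors with N-terminal polyhistidine and DsRed fusions came from E. coli BL21-CodonPlus and were purified on Ni–NTA. They were incubated at 200 nM for 1 h at 25 °C on a custom Agilent array that had been made double-stranded with Cy5-dUTP, with 50 µM zinc acetate present, and the array was washed.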

Sequence | binding signal
GACTTTAGTCAAAGTCATGTTGTTTCAAGTTTGACTAATTCGGAGTCACCTAGTGCAG | 18800 fluorescence intensity (a.u.)
ACACATAAACTTCTAACTTTTCCGTCACATCGTTCCAATTCGGAGTCACCTAGTGCAG | 8380 fluorescence intensity (a.u.)
GATAGTGTCCCACGCATGCGTCCACGAGTCCTCGACGCAACGGAGTCACCTAGTGCAG | 9120 fluorescence intensity (a.u.)
ACAAATGGTCAAACGTTGGTCGAAAAGTCAACGGCGTCATCGGAGTCACCTAGTGCAG | 13700 fluorescence intensity (a.u.)
TCGAAATGTTTGACACCGTTGACTTTTTAGCACATGTTTACGGAGTCACCTAGTGCAG | 19000 fluorescence intensity (a.u.)
GGTGACTGATAATTATTATTTTCTTTGTTTCACATTATACCGGAGTCACCTAGTGCAG | 14200 fluorescence intensity (a.u.)
ACGCCGTTAACTTTTTATCCAATGTTTGACCATTCGTCTTCGGAGTCACCTAGTGCAG | 13000 fluorescence intensity (a.u.)
TACTCGTTTGGTTGTAATTTTTTTCCGCGTCTTTTCATCTCGGAGTCACCTAGTGCAG | 11200 fluorescence intensity (a.u.)
GATCTGACCGGATTTTGCGGTGGGGTTTTCTTTTTTGGGTCGGAGTCACCTAGTGCAG | 12200 fluorescence intensity (a.u.)
CCACGACACCGCTTCCAGCCCACGCAACCCTCGAACAATGCGGAGTCACCTAGTGCAG | 8170 fluorescence intensity (a.u.)
GGGTTGATTTTGCTTCCTGCATCCCAGCGACATCGCCCAACGGAGTCACCTAGTGCAG | 11500 fluorescence intensity (a.u.)
ATGAGTTCCCAACCGCCACTTACATTAAGTACCACACTCCCGGAGTCACCTAGTGCAG | 8660 fluorescence intensity (a.u.)
ACCCACCACATCGACGCGACCACACTCCACACAAGCCATGCGGAGTCACCTAGTGCAG | 10100 fluorescence intensity (a.u.)
CCACCACGGACTCCGCCGCCGCTCCCGCCACCGCCACATCCGGAGTCACCTAGTGCAG | 10600 fluorescence intensity (a.u.)
CCGTGGTTGGGGTGGTGGGCCGGGGTGTTACGTTAATGGGCGGAGTCACCTAGTGCAG | 16500 fluorescence intensity (a.u.)
CGTGTGACTGTTGCCGTGATGGTTTTGATGTTTGTTTTGGCGGAGTCACCTAGTGCAG | 9180 fluorescence intensity (a.u.)
ATATGGCATCTCGGTTTCGTCTTAACAGGGTATTGCACTACGGAGTCACCTAGTGCAG | 9900 fluorescence intensity (a.u.)
TGATAGTGGTGGGGTGGTATTGGTCCTAGCTTTGTACTCCCGGAGTCACCTAGTGCAG | 18700 fluorescence intensity (a.u.)
GCTATCGCCGGTTTCGTCATCAATAATCTTCTCTGCCTCTCGGAGTCACCTAGTGCAG | 8820 fluorescence intensity (a.u.)
GTTGACTTTTTTTAAAATATGTTTGACCGTTCATATTATTCGGAGTCACCTAGTGCAG | 8770 fluorescence intensity (a.u.)
GTCTCGTGGCACCTCAATTTATTAATCACTACCCCTATACCGGAGTCACCTAGTGCAG | 8710 fluorescence intensity (a.u.)
TGTCAGCCTCGTCCGGCTTCATCCCGTTGCGTCCCATTTTCGGAGTCACCTAGTGCAG | 17600 fluorescence intensity (a.u.)

Sequence | binding signal
TTCCTGCTCTGTCCGTGCTCGACTCAATTCATTGTCAACCCGGAGTCACCTAGTGCAG | 8690 fluorescence intensity (a.u.)
TTTATTGTTGTTTTTGGGTTGGTTTGGTTTGATTCCGATGCGGAGTCACCTAGTGCAG | 9120 fluorescence intensity (a.u.)
CTCCGTTTGTAAATATTTGACGCCGTTGACTTTTTAAAATCGGAGTCACCTAGTGCAG | 22700 fluorescence intensity (a.u.)
AGCCACCACAGCCATCGCCCGTTCTTCCCGCCGGCCTATCCGGAGTCACCTAGTGCAG | 9990 fluorescence intensity (a.u.)
TCCCCACCTGTCAGTACTTATGTTTTGACTTTTTGACCCACGGAGTCACCTAGTGCAG | 14300 fluorescence intensity (a.u.)
GGCTGCCCGCTCCTACATCCACATGCATGCTTCACACTGCCGGAGTCACCTAGTGCAG | 8330 fluorescence intensity (a.u.)
CTCTCCGTGCATCTATATAAACTGGCCCTGATCAATCTCACGGAGTCACCTAGTGCAG | 9650 fluorescence intensity (a.u.)
CCTCTGGTCACGCATTCTACACAGAATCTCTGGTTTTCCCCGGAGTCACCTAGTGCAG | 9500 fluorescence intensity (a.u.)
TTCGGAGGCGGAGGCGGTGGTGGGCTTGGTGGAGGTGGCGCGGAGTCACCTAGTGCAG | 9860 fluorescence intensity (a.u.)
CCTATTTTTGATGTTCCGGATTTTTTCTTTGCGGCCAAAACGGAGTCACCTAGTGCAG | 11700 fluorescence intensity (a.u.)
AGATGATGTCATTGACCATACAAGTTGAAAATAGGAGCAACGGAGTCACCTAGTGCAG | 63300 fluorescence intensity (a.u.)
CCCACCGTTTCCAAATGTTTGACGCCGTTGACTTTTTATCCGGAGTCACCTAGTGCAG | 31900 fluorescence intensity (a.u.)
TTACTACTACCACTCGTTTTCTTGGCTTGGTTTGGTTTGGCGGAGTCACCTAGTGCAG | 13000 fluorescence intensity (a.u.)
TTCTAAATTTGAAACGGTTTTATGACTTCTTTTCAGCGTTCGGAGTCACCTAGTGCAG | 8520 fluorescence intensity (a.u.)
GCGGCGCGGTGCGCTCGGGTGGGGCCGGTCGACGTCTGCACGGAGTCACCTAGTGCAG | 8120 fluorescence intensity (a.u.)
CACTGCCACTCGCCACCCAGCTCCGTCCTATGCCTCCGCGCGGAGTCACCTAGTGCAG | 12400 fluorescence intensity (a.u.)
AGAGATGCGTGTGTAGGCGGCGGGGAGGGGAGGGCTGTGACGGAGTCACCTAGTGCAG | 17700 fluorescence intensity (a.u.)
ACTTTCTTTTTGGGCCTGAAACCACGACGGCCCTTTGTTCCGGAGTCACCTAGTGCAG | 8760 fluorescence intensity (a.u.)
CCTATGAAGAAACTTACGCTGACGGCTGACCTAAACGTGCCGGAGTCACCTAGTGCAG | 11000 fluorescence intensity (a.u.)
CTTTTCATCTTCTTGACGACTTGGTTGTTTGATTCATTTACGGAGTCACCTAGTGCAG | 8830 fluorescence intensity (a.u.)
TTAATTTCACGGTTTCATCTCGACATCTCATCATCTGTTTCGGAGTCACCTAGTGCAG | 12100 fluorescence intensity (a.u.)
TCCGTCCATCCTCACTATCATTAGTACTACTGGTTCTTCTCGGAGTCACCTAGTGCAG | 12200 fluorescence intensity (a.u.)
